This assay concerns the target Tyrosine-protein kinase ABL1 (Homo sapiens) (UniProt P00519). Kind of assay: ABL1 kinase (ABL1-N-HiBiT) SDR gain of signal screen - plus ATP. The essentials:
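ABL1-N-HiBiT protein (10 nM final) with 50 uM ATP incubated with compounds for 30 min at RT, protected from light. Nano-Glo HiBiT reagent then added for 10 min; luminescence read on CCD imager, with DMSO neutral and imatinib positive controls.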
A general note: The HiBiT peptide binds its large partner to form an active luciferase.

Records with an inconclusive call do not appear. A call without a number means that no potency is given here. Calls of active or inactive are those of the source. Calls follow the shape of the full dose curve.

Sequence of Tyrosine-protein kinase ABL1 (Homo sapiens) (P00519 whole entry, looked up): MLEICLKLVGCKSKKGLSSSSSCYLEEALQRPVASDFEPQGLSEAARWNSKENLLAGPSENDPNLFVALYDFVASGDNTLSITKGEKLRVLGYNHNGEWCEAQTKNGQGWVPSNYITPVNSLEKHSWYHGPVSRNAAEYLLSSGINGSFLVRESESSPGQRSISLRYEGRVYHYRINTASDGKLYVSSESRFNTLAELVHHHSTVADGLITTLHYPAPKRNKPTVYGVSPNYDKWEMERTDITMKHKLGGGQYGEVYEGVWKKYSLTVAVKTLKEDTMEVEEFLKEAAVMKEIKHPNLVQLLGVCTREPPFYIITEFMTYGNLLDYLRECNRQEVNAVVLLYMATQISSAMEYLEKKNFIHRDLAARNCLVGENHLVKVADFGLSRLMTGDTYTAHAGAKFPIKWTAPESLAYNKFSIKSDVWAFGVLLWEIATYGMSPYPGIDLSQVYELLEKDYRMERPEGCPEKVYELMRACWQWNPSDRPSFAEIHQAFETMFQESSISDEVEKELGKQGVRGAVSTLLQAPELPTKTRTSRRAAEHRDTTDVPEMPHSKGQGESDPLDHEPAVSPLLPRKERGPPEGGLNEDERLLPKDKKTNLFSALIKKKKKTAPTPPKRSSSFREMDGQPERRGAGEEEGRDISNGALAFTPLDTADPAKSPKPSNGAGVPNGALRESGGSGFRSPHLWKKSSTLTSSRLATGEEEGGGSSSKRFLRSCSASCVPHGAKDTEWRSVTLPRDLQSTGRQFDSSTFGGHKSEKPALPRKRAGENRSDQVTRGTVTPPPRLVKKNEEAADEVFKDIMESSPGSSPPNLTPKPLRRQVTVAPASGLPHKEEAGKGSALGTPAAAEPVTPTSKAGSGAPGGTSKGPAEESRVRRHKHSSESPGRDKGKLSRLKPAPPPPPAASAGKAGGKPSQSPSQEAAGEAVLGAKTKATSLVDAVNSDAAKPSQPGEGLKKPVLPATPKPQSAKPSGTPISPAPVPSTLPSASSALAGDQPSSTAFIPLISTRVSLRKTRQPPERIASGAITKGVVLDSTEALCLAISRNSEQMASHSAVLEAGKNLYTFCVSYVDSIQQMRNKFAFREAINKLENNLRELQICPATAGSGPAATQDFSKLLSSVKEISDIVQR

As to `CCN1/C(=C\C(C)=O)Sc2ccc(OC)cc21`, the Potency entry is “inactive”. Turning to `O=c1cc(N2CCOCC2)nc2c3ccccc3ccn12`, the Potency result was “inactive”. The entry for `CC(C)CCN1c2nc(Nc3cc(F)c(O)c(F)c3)ncc2N(C)C(=O)C1C` (centres undefined) is “inactive”; for `Cc1nc2ccc(-n3ncc(C(=O)c4cc5ccccc5[nH]4)c3N)cc2[nH]1` it is “inactive”.

Regarding `C=CC(=O)N1CCC(Oc2cc3c(Nc4ccc(Cl)c(Cl)c4F)ncnc3cc2OC)CC1`, the Potency entry was “inactive”. The same measure for `CCn1nc(C2CCN(C(=O)CCO)CC2)nc1-c1cnc(N)c(-c2nnc(C(C)(C)C)o2)n1`: “inactive”; for `COc1cc(N2CCC(O)CC2)ccc1Nc1nc(Nc2ccccc2S(=O)(=O)C(C)C)c2[nH]cnc2n1`: “inactive”; for `COC(=O)Nc1ccc(-c2nc(N3CCOCC3)c3cnn(C4CCN(C(=O)OC)CC4)c3n2)cc1`: “inactive”.

With `C=CC(=O)Nc1cccc(Oc2nc(Nc3ccc(N4CCN(C)CC4)cc3OC)ncc2Cl)c1`, the Potency entry was “inactive”. `Cc1cc(F)ccc1-c1nc(NCCN=C(N)NC#N)nc2c1ccc(=O)n2-c1c(F)cccc1F`: the Potency result was “inactive”. The entry for `COc1cc(NC(=O)c2cccc(-n3cc(NC(=O)Nc4cccc(C)c4)cn3)c2)cc(OC)c1OC` is “inactive”. For `Cc1sc2c(c1C)C(c1ccc(Cl)cc1)=N[C@@H](CC(=O)Nc1ccc(OCCOCCOCCOCCNc3cccc4c3C(=O)N(C3CCC(=O)NC3=O)C4=O)cc1)c1nnc(C)n1-2` (some centres undefined), the Potency result was “inactive”. The entry for `CCCCCCCCCCCCc1ccc(S(=O)(=O)Nc2nncs2)cc1` is “inactive”. For the compound `Cc1ccc(NC(=O)N2CCN(c3nc(N)nc4sc(-c5cccnc5)nc34)CC2)cc1`, the Potency entry is “inactive”.

Values taken from PubChem BioAssay AID1963316 (National Center for Advancing Translational Sciences (NCATS), 2024).
